# Measured values published in PubChem BioAssay (Tox21).
# Results filed as inconclusive are left out. A call without a number means that no potency is given here. The source made the active and inactive calls. Unless noted, calls come from the whole dose curve.
# What was measured:
# [1] = Nuclear factor erythroid 2-related factor 2/antioxidant responsive element (Nrf2/ARE) small molecule agonists: qHTS cell viability counter screen in human keratinocytes (AID 1919968; active = well fitted curve in the direction sought with a large enough effect in the repeat runs; an effect the other way counts as inactive or inconclusive; note: nearly all actives have a fitted effect of over 55% in size; note: potency is the fitted concentration of half-maximal effect)
# Method in brief: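 CellTiter-Fluor fluorescence, read 1 h after reagent, gave viability in the same wells as the ARE-luciferase assay. KeratinoSens cells (1,500/well) had 23 h compound exposure at 37 C/5% CO2 following 5 h plating.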
# [2] = Nuclear factor erythroid 2-related factor 2/antioxidant responsive element (Nrf2/ARE) small molecule agonists: luciferase reporter gene qHTS assay in human keratinocytes (AID 1919969); note: nearly all actives have a fitted effect of over 35% in size; note: potency is the fitted concentration of half-maximal effect
# [3] = target: Gonadotropin-releasing hormone receptor (Homo sapiens) (UniProt P30968); assay: Human gonadotropin-releasing hormone receptor (GnRHR) small molecule agonists, calcium flux assay in GnRHR-HEK293 cells (AID 1920063); note: nearly all actives have a fitted effect of over 35% in size
# Chain of Gonadotropin-releasing hormone receptor (Homo sapiens) (P30968 whole entry, looked up): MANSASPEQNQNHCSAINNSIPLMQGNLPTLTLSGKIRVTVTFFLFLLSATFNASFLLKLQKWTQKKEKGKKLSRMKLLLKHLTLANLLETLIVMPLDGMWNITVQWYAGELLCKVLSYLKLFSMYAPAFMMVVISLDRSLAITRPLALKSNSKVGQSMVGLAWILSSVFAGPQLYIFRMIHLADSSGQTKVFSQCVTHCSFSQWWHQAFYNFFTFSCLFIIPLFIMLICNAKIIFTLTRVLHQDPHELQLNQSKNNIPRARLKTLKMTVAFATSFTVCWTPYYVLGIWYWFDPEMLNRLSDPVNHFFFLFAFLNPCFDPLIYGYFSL
# Method in brief: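 Agonist mode: compounds at 15 concentrations, in triplicate, went onto calcium dye-loaded GnRHR-HEK293 cells. Intracellular calcium was then followed as 480/540 nm fluorescence at 1 s intervals over 3 min.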
# [4] = target: KiSS-1 receptor (Homo sapiens) (UniProt Q969F8); assay: Human kisspeptin (KISS1R) small molecule agonists, calcium flux assay in KISS1R-HEK293 cells (AID 1920064; active = well fitted curve in the direction sought with a large enough effect in the repeat runs; an effect the other way counts as inactive or inconclusive)
# Chain of KiSS-1 receptor (Homo sapiens) (Q969F8 whole entry, looked up): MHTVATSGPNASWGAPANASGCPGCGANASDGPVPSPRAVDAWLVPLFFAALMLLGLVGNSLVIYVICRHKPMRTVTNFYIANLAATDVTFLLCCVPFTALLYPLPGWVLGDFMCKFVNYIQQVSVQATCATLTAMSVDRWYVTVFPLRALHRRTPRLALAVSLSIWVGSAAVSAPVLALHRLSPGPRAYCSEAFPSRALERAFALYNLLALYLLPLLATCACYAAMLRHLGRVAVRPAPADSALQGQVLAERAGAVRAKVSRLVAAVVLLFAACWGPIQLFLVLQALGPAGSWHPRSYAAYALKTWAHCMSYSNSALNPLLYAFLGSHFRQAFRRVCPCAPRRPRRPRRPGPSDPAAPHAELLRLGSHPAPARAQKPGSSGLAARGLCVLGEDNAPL
# Method in brief: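 Agonist mode: intracellular calcium rise tracked at 1 s intervals over 3 min (480/540 nm) immediately after compound addition to dye-loaded KISS1R-HEK293 stable cells. Each compound tested at 15 concentrations in triplicate.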
# [5] = G protein-coupled receptor (GPCR) small molecule agonists, calcium flux assay: HEK293 wild type cell line counter screen (AID 1920065)
# Method in brief: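 Calcium flux counter screen: compound added in agonist mode at 15 concentrations in triplicate to dye-loaded parental HEK293 cells. Fluorescence (480/540) read kinetically for 3 min; ATP served as positive control.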
# [6] = p53 small molecule agonists, cell-based qHTS assay with human liver microsomes: qHTS cell viability counter screen (AID 1963579); note: nearly all actives have a fitted effect of over 45% in size
# Method in brief: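 HLM-supplemented (0.5 mg/mL final) and NADPH-supplemented (0.5 mg/mL final) p53RE-bla cultures, 4,000 cells per well, were dosed with compounds in DMSO for 16 h at 37 C; luminescent ATP detection (CellTiter-Glo, 30 min, room temperature) quantified surviving cells.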
# [7] = p53 small molecule agonists, cell-based qHTS assay with rat liver microsomes: qHTS cell viability counter screen (AID 1963580); note: nearly all actives have a fitted effect of over 45% in size
# Method in brief: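 Counter screen for cytotoxicity under metabolic activation: rat liver microsomes and NADPH, 0.5 mg/mL final each, added with compounds to p53RE-bla HCT-116 cells; 16 h at 37 C, then ATP luminescence read.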
# [8] = p53 small molecule agonists, cell-based qHTS assay: qHTS cell viability counter screen (AID 1963581); note: nearly all actives have a fitted effect of over 45% in size
# Method in brief: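 Counter screen read by CellTiter-Glo luminescence (ATP content, 30 min at room temperature), run in the same wells as the beta-lactamase reporter read. HCT-116 p53RE-bla cells saw compounds for 16 h at 37 C.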
# [9] = target: 5-hydroxytryptamine receptor 2A (Homo sapiens) (UniProt P28223); assay: 5-hydroxytryptamine receptor 2A (HTR2A) small molecule antagonists, cell-based qHTS assay (AID 1963586); note: nearly all actives have a fitted effect of over 45% in size
# Chain of 5-hydroxytryptamine receptor 2A (Homo sapiens) (P28223 whole entry, looked up): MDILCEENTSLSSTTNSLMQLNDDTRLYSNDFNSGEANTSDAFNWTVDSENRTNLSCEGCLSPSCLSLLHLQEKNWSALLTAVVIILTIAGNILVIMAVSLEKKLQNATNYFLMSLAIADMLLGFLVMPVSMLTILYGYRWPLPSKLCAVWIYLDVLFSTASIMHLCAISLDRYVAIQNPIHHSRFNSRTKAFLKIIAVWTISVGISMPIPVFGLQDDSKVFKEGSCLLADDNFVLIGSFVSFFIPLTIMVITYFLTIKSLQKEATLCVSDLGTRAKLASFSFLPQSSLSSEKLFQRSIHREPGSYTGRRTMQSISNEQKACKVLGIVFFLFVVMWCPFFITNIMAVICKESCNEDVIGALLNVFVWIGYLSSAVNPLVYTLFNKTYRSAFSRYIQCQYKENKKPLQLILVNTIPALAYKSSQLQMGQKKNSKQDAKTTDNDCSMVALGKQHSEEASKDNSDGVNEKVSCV
# Method in brief: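 CHO cells stably expressing human HTR2A were plated for 18 h at 37 C, then loaded with calcium dye for 1 h. Compounds were preincubated 5 min at room temperature before DOI (4 nM solution) was added. Kinetic fluorescence was read for 3 min.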
# [10] = target: 5-hydroxytryptamine receptor 2A (Homo sapiens) (UniProt P28223); assay: 5-hydroxytryptamine receptor 2A (HTR2A) small molecule agonists, cell-based qHTS assay (AID 1963587); note: nearly all actives have a fitted effect of over 30% in size
# Method in brief: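 HTR2A-CHO cells, plated 18 h at 37 C/5% CO2, dye-loaded 1 h at 37 C; compounds in DMSO added by pin tool (agonist mode). Intracellular calcium flux read as kinetic fluorescence on FDSS over 2 min at 1 s intervals.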
# [11] = target: Muscarinic acetylcholine receptor M1 (Homo sapiens) (UniProt P11229); assay: Cholinergic receptor muscarinic 1 (CHRM1) small molecule antagonists, cell-based qHTS assay (AID 1963588); note: nearly all actives have a fitted effect of over 40% in size; note: potency is the fitted concentration of half-maximal effect
# Chain of Muscarinic acetylcholine receptor M1 (Homo sapiens) (P11229 whole entry, looked up): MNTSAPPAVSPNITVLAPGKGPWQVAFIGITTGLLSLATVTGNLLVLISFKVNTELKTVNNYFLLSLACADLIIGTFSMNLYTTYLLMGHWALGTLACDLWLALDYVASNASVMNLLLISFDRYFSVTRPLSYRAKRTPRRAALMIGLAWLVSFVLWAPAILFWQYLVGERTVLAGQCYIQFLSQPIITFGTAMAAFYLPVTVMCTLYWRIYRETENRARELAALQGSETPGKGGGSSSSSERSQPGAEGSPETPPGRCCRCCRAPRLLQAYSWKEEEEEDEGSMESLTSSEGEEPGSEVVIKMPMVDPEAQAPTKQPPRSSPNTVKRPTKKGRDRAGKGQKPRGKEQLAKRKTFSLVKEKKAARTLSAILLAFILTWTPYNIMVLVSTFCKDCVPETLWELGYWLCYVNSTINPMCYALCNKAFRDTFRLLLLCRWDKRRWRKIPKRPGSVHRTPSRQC
# Method in brief: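 Compounds were tested at 15 concentrations in three independent runs. Dye-loaded CHRM1-CHO cells were exposed 5 min at room temperature before stimulation by acetylcholine added at 50nM. Intracellular calcium was read kinetically on FDSS for 3 min.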
# [12] = target: Muscarinic acetylcholine receptor M1 (Homo sapiens) (UniProt P11229); assay: Cholinergic receptor muscarinic 1 (CHRM1) small molecule agonists, cell-based qHTS assay (AID 1963589); note: nearly all actives have a fitted effect of over 35% in size
# Method in brief: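 Agonist-mode calcium-flux screen: compounds at 15 concentrations, three independent runs, were pin-transferred onto dye-loaded human CHRM1-CHO cells. Fluorescence was then recorded kinetically every second over minutes.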
# [13] = cAMP Responsive Elements (CRE) small molecule agonists, cell-based qHTS assay (AID 1963590)
# Method in brief: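 Agonist mode: compound added to CRE-bla HEK 293T cells (2,000/well, 18 h after plating) for 3 h at 37 C/5% CO2. Reporter activity detected via FRET beta-lactamase substrate, 2 h room-temperature loading.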
# [14] = cAMP Responsive Elements (CRE) small molecule antagonists, cell-based qHTS assay (AID 1963591; active = well fitted inhibition curve with a large enough effect in the signal ratio in the repeat runs, not every such curve was filed as active; the % refers to the signal ratio)
# Method in brief: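 Antagonist mode: compounds are added alongside the adenylyl cyclase activator NKH477 (0.25 uM final) to CRE-bla HEK293T cells for 3 h. LiveBLAzer FRET substrate, 2 h at room temperature, reports bla expression.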
# [15] = target: Beta-2 adrenergic receptor (Homo sapiens) (UniProt P07550); assay: Adrenergic beta2 receptor (ADRB2) small molecule antagonists, cell-based qHTS assay (AID 1963592); note: series mostly up to about 92 µM; nearly all actives have a fitted effect of over 50% in size
# Chain of Beta-2 adrenergic receptor (Homo sapiens) (P07550 whole entry, looked up): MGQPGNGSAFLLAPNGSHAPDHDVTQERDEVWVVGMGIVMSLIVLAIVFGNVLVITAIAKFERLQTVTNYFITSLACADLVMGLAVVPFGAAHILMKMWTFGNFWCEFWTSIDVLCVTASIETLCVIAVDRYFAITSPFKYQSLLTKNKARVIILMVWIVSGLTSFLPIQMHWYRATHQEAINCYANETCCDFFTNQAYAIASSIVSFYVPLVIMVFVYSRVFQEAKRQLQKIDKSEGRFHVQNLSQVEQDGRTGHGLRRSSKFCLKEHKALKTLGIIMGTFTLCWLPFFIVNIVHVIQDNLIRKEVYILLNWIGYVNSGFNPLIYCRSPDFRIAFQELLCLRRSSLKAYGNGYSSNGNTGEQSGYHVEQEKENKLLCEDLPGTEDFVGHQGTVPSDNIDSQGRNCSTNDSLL
# Method in brief: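 Assay format: CHO-ADRB2 cells, 18-20hr seeding at 37C/5% CO2, then compound plus 1nM isoproterenol agonist mix for 0.5hr RT. Homogeneous time-resolved fluorescence cAMP detection after 1hr, expressed as 665/615 nm ratio.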
# [16] = target: Beta-2 adrenergic receptor (Homo sapiens) (UniProt P07550); assay: Adrenergic beta2 receptor (ADRB2) small molecule agonists, cell-based qHTS assay (AID 1963593);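 note: CHO cells stably overexpressing human ADRB2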
# Method in brief: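 CHO cells stably over-expressing ADRB2 were plated overnight at 37C, then dosed with compounds plus a stimulation mix containing 100uM IBMX and 25uM Ro-20-1724 for 0.5hr at room temperature. cAMP was measured by HTRF competition, 1hr.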
# [17] = target: D(2) dopamine receptor (Homo sapiens) (UniProt P14416); assay: Dopamine D2 receptor (DRD2) small molecule antagonists, cell-based qHTS assay (AID 1963595; active = well fitted inhibition curve with a large enough effect in the signal ratio in the repeat runs, with a control signal flat; the % refers to the signal ratio)
# Chain of D(2) dopamine receptor (Homo sapiens) (P14416 whole entry, looked up): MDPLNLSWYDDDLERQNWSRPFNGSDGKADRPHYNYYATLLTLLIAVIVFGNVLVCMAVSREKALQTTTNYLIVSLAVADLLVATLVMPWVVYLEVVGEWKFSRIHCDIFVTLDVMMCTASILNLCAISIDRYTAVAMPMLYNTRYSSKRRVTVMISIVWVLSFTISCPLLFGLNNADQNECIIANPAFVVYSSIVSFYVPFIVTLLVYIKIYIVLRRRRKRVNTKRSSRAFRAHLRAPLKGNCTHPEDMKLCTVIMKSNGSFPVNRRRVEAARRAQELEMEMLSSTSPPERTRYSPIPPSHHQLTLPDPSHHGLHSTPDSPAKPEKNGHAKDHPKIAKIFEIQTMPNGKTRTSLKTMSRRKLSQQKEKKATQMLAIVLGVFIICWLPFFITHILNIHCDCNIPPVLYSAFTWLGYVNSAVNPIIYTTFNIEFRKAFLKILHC
# Method in brief: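 Stable D2 receptor HEK293 line, 24 h after seeding. Compound preincubated 10 min, then quinpirole (12 nM) with forskolin analogue NKH477 (200 nM), 30 min, room temperature. Detection by time-resolved FRET of cAMP.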
# [18] = target: D(2) dopamine receptor (Homo sapiens) (UniProt P14416); assay: Dopamine D2 receptor (DRD2) small molecule agonists, cell-based qHTS assay (AID 1963594); note: nearly all actives have a fitted effect of over 35% in size
# Method in brief: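 HEK293 cells stably expressing DRD2 were cultured 24 h at 37 C, then given Ro20-1724 (0.1 mM final) and compounds for 10 min at room temperature. NKH477 (200nM) was then added for 30 min. cAMP was read by HTRF.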
SMILES,Potency [1],Potency [2],Potency [3],Potency [4],Potency [5],Potency [6],Potency [7],Potency [8],Potency [9],Potency [10],Potency [11],Potency [12],Potency [13],Potency [14],Potency [15],Potency [16],Potency [17],Potency [18]
Cc1nc([N+](=O)[O-])cn1-c1ccc([N+](=O)[O-])cc1,inactive,inactive,inactive,inactive,inactive,inactive,inactive,inactive,inactive,inactive,inactive,inactive,inactive,inactive,inactive,inactive,inactive,
CN(C)C(=O)COC(=O)Cc1ccc(OC(=O)c2ccc(N=C(N)N)cc2)cc1,inactive,inactive,inactive,inactive,inactive,inactive,inactive,inactive,inactive,inactive,inactive,inactive,inactive,inactive,inactive,inactive,inactive,inactive
CC1(C)SC(C)(C)SC(C)(C)S1,inactive,inactive,inactive,inactive,inactive,inactive,inactive,inactive,inactive,inactive,inactive,inactive,inactive,inactive,inactive,inactive,inactive,inactive
Cc1c(C)c2c(c(C)c1OC(=O)c1cccnc1)CC[C@@](C)(CCC[C@H](C)CCC[C@H](C)CCCC(C)C)O2,inactive,inactive,inactive,inactive,inactive,inactive,inactive,inactive,inactive,inactive,inactive,inactive,inactive,inactive,inactive,inactive,inactive,inactive
C[Si](C)(C)O[Si](O)(O)O,inactive,inactive,inactive,inactive,inactive,inactive,inactive,inactive,inactive,inactive,inactive,inactive,inactive,inactive,inactive,inactive,inactive,inactive
CC(=O)Nc1ccc(OCCOCCOc2ccc(NC(C)=O)cc2)cc1,inactive,inactive,inactive,inactive,inactive,inactive,inactive,inactive,inactive,inactive,inactive,inactive,inactive,inactive,inactive,inactive,inactive,inactive
Cc1ccccc1Br,inactive,inactive,inactive,inactive,inactive,inactive,inactive,inactive,inactive,inactive,inactive,inactive,inactive,inactive,inactive,inactive,inactive,inactive
CCCCNc1ccc(C(=O)OCCN(CC)CC)cc1,inactive,inactive,inactive,inactive,inactive,inactive,inactive,inactive,inactive,inactive,3.26 µM (active),inactive,inactive,inactive,inactive,inactive,inactive,inactive
N#Cc1ccccc1C#N,inactive,inactive,inactive,inactive,inactive,inactive,inactive,inactive,inactive,inactive,inactive,inactive,inactive,inactive,inactive,inactive,inactive,inactive
CCN(CCC#N)c1ccccc1,inactive,inactive,inactive,inactive,inactive,inactive,inactive,inactive,inactive,inactive,inactive,inactive,inactive,inactive,inactive,inactive,inactive,inactive
CC(Cc1ccccc1)(NC(=O)CN)c1ccccc1 (configuration not stated),inactive,inactive,inactive,inactive,inactive,inactive,inactive,inactive,inactive,inactive,inactive,inactive,inactive,inactive,inactive,inactive,inactive,
CC1=C(O)C(=O)CO1,inactive,inactive,inactive,inactive,inactive,inactive,inactive,inactive,inactive,inactive,inactive,inactive,inactive,inactive,inactive,inactive,inactive,inactive
CN1CC(=O)N2[C@H](c3ccc4c(c3)OCO4)c3[nH]c4ccccc4c3C[C@@H]2C1=O,inactive,inactive,inactive,inactive,inactive,inactive,inactive,inactive,inactive,inactive,inactive,inactive,inactive,inactive,inactive,inactive,inactive,inactive
O=[N+]([O-])c1cccc(Cl)c1Cl,inactive,inactive,inactive,inactive,inactive,inactive,inactive,inactive,inactive,inactive,inactive,inactive,inactive,inactive,inactive,inactive,inactive,inactive
CC(=O)NNC(C)=O,inactive,inactive,inactive,inactive,inactive,inactive,inactive,inactive,inactive,inactive,inactive,inactive,inactive,inactive,inactive,inactive,inactive,inactive
CCN(CC)C(=O)c1ccc(O)c(OC)c1,inactive,inactive,inactive,inactive,inactive,inactive,inactive,inactive,inactive,inactive,inactive,inactive,inactive,inactive,inactive,,,inactive
CC(C)(C)C1CCCCC1=O (configuration not stated),inactive,inactive,inactive,inactive,inactive,inactive,inactive,inactive,inactive,inactive,inactive,inactive,inactive,inactive,,,inactive,inactive
CC/C=C/CCCCCCCCCCOC(C)=O,inactive,inactive,inactive,inactive,inactive,inactive,inactive,inactive,inactive,inactive,inactive,inactive,inactive,,inactive,inactive,inactive,inactive
COC(=O)c1ccc(C(=O)OC)c(C(=O)OC)c1,inactive,inactive,inactive,inactive,inactive,inactive,inactive,inactive,inactive,inactive,inactive,inactive,inactive,,,inactive,inactive,inactive
COC(=O)c1cc(Cl)cc(Cl)c1,inactive,inactive,inactive,inactive,inactive,inactive,inactive,inactive,inactive,inactive,inactive,inactive,,,inactive,,inactive,inactive
NNc1nc(-c2ccccc2)cs1,inactive,62.9 µM (active),inactive,inactive,inactive,inactive,inactive,inactive,inactive,inactive,inactive,inactive,,,inactive,,inactive,inactive
CC[N+](CC)(CC(=O)Nc1c(C)cccc1C)Cc1ccccc1 (tested in a mixture with another compound),inactive,inactive,inactive,inactive,inactive,inactive,inactive,inactive,inactive,inactive,inactive,inactive,,inactive,,,inactive,inactive
CC(C)NCC(O)c1cc(O)cc(O)c1 (configuration not stated),inactive,inactive,inactive,inactive,inactive,inactive,inactive,inactive,inactive,inactive,inactive,inactive,,,inactive,,inactive,inactive
CCCCCCOC(=O)CC(CC(=O)OCCCCCC)(OC(=O)CCC)C(=O)OCCCCCC,inactive,inactive,inactive,inactive,inactive,inactive,inactive,inactive,inactive,inactive,inactive,inactive,inactive,inactive,,inactive,inactive,
CCCCN(CCCC)CCC(O)c1cc2c(Cl)cc(Cl)cc2c2cc(C(F)(F)F)ccc12 (configuration not stated),21.1 µM (active),inactive,inactive,inactive,inactive,inactive,inactive,inactive,inactive,inactive,inactive,inactive,inactive,,inactive,inactive,inactive,inactive
C/C=C/C=C/C=O,inactive,60.7 µM (active),inactive,inactive,inactive,inactive,inactive,inactive,inactive,inactive,inactive,inactive,,inactive,inactive,,,inactive
O=C(O)C(c1ccc(Cl)cc1)c1ccc(Cl)cc1,inactive,inactive,inactive,inactive,inactive,inactive,inactive,inactive,inactive,inactive,inactive,inactive,,inactive,inactive,,inactive,inactive
